Laboratory results from PubChem BioAssay (EPA / NIEHS).
The source made the active and inactive calls. The calls were made as follows: active = hit-call score of the fitted dose curve at least 0.9, where 1 is the maximum; inactive = score below 0.9.

Assays:
Settings in all cases: mRNA level, 48 h; actives raise or lower the signal
[1] = read-out: ABC Transporter (ABCC2), ABCC2 (gene 1244); assay: LTEA_HepaRG_ABCC2: Life Technologies and Expression Analysis (LTEA) Assay for ABC Transporter (ABCC2) using HepaRG (AID 2283464)
Protocol: LTEA_HepaRG is a cell based, multiplexed-readout assay that uses HepaRG, a human liver cell line, with measurements taken at 48 hours after chemical dosing on a 96-well plate.LTEA_HepaRG_ABCC2 is one of 102 assay component(s) measured in the LTEA HepaRG cell culture assay. It is a marker of Steatosis/NR mediated transport.Data from the assay component LTEA_HepaRG_ABCC2 was analyzed into 1 endpoint. This assay endpoint, LTEA_HepaRG_ABCC2, was analyzed with bidirectional fitting relative to DMSO as the negative control and baseline of activity. Using a type of inducible reporter, measures of mRNA induction for gain or loss-of-signal activity can be used to understand regulation of transcription factor activity. To generalize the intended target to other relatable targets, this assay endpoint is annotated to the transporter intended target family, where the subfamily is ABC transporter.
(§1) A total of 1060 chemcials from the ToxCast library were tested in eight-point concentration-response experiments. Cell culture and cytotoxicity assays were conducted at Thermo Fisher Scientific's Custom Services facility (Madison, WI). […] Fluidigm's 96.96 Dynamic ArrayTM (Fluidigm, Amsterdam, the Netherlands) technology was used for gene expression analyses by quantitative reverse transcription polymerase chain reaction (qRT-PCR, performed by Quintiles/Expression Analysis, Durham, NC)89. […]

[2] = read-out: Broad substrate specificity ATP-binding cassette transporter ABCG2 (Homo sapiens) (UniProt Q9UNQ0); assay: LTEA_HepaRG_ABCG2: Life Technologies and Expression Analysis (LTEA) Assay for ABC Transporter (ABCG2) using HepaRG (AID 2283465)
In short: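 Gene expression of ABCG2 in HepaRG liver cells is quantified by qRT-PCR following 48 h exposure across an eight-point series topping at 100 uM. Values come from bidirectional fitting relative to DMSO vehicle.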

[3] = read-out: ATP-citrate lyase (ACLY), ACLY (gene 47); assay: LTEA_HepaRG_ACLY: Life Technologies and Expression Analysis (LTEA) Assay for ATP-citrate lyase (ACLY) using HepaRG (AID 2283466)
In short: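 ACLY expression changes in human HepaRG liver cells are quantified by qRT-PCR after 48 h exposure to test chemicals (maximum 100 uM, half-log steps). Values are fitted in both directions relative to 0.5% DMSO vehicle.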

[4] = read-out: Peroxisomal acyl-coenzyme A oxidase 1 (ACOX1) gene, ACOX1 (gene 51); assay: LTEA_HepaRG_ACOX1: Life Technologies and Expression Analysis (LTEA) Assay for Peroxisomal acyl-coenzyme A oxidase 1 (ACOX1) gene using HepaRG (AID 2283467)
In short: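 Human HepaRG hepatic cultures, 48 h treatment with test chemicals up to 100 uM. ACOX1 expression read by qRT-PCR relative to 0.5% DMSO vehicle.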

[5] = read-out: Alkaline Phosphatase, Placental (ALPP) gene, ALPP (gene 250); assay: LTEA_HepaRG_ALPP: Life Technologies and Expression Analysis (LTEA) Assay for Alkaline Phosphatase, Placental (ALPP) gene using HepaRG (AID 2283468)
In short: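 Using human liver HepaRG cells, chemicals are tested in duplicate over 48 h at half-log concentrations topping at 100 uM; phenobarbital 1 mM serves as induction control. ALPP mRNA change by qRT-PCR, bidirectional fit against vehicle.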

[6] = read-out: Bcl-2 (BAD) gene, BAD (gene 572); assay: LTEA_HepaRG_BAD: Life Technologies and Expression Analysis (LTEA) Assay for Bcl-2 (BAD) gene using HepaRG (AID 2283469)
In short: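 Activity values reflect up- or down-regulation of BAD mRNA in human HepaRG hepatic cells treated 48 h in serum-free medium, with eight-point half-log dosing capped at 100 uM and 0.5% DMSO vehicle.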

[7] = read-out: Bcl-2 (BAX) gene, BAX (gene 581); assay: LTEA_HepaRG_BAX: Life Technologies and Expression Analysis (LTEA) Assay for Bcl-2 (BAX) gene using HepaRG (AID 2283470)
In short: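 Gene expression measured by Fluidigm qRT-PCR with three housekeeping genes for normalisation. HepaRG cells, plated 48 h beforehand, treated 48 h at up to 100 uM (8-point, half-log) in 0.5% DMSO. Bidirectional fitting versus DMSO.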

[8] = read-out: adenosine kinase (ADK) gene, ADK (gene 132); assay: LTEA_HepaRG_ADK: Life Technologies and Expression Analysis (LTEA) Assay for adenosine kinase (ADK) gene using HepaRG (AID 2283471)
In short: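 ADK expression quantified by qRT-PCR, normalised to three housekeeping genes, after 48 h exposure of HepaRG cells to eight concentrations (top 100 uM, half-log steps, duplicate, 0.5% DMSO). Up- or down-regulation fitted relative to vehicle.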

[9] = read-out: Alpha-fetoprotein (AFP) gene, AFP (gene 174); assay: LTEA_HepaRG_AFP: Life Technologies and Expression Analysis (LTEA) Assay for Alpha-fetoprotein (AFP) gene using HepaRG (AID 2283472)
Protocol: It is a marker of Undifferentiated hepatocyte.Data from the assay component LTEA_HepaRG_AFP was analyzed into 1 endpoint. This assay endpoint, LTEA_HepaRG_AFP, was analyzed with bidirectional fitting relative to DMSO as the negative control and baseline of activity. Using a type of inducible reporter, measures of mRNA induction for gain or loss-of-signal activity can be used to understand regulation of transcription factor activity. To generalize the intended target to other relatable targets, this assay endpoint is annotated to the background measurement intended target family, where the subfamily is assay control.
as §1, with “WI). A single lot of human HepaRG cells (Thermo Fisher Scientific, Frederick, MD) was used for the cell culture experiments. 96-well format collagen type I coated plates of human HepaRG cells were prepared using established methods.” for “WI).”

BCL2L11 (gene 10018) = assay: LTEA_HepaRG_BCL2L11: Life Technologies and Expression Analysis (LTEA) Assay for Bcl-2 (BCL2L11) gene using HepaRG (AID 2283473)
In short: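 Human hepatic HepaRG cultures are treated 48 h with test chemicals (maximum 100 uM, 0.5% DMSO vehicle). Expression of BCL2L11 is measured by qRT-PCR against ACTB, GAPDH and POLR2A, with activity in either direction scored relative to vehicle.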

Measured: outcome

Sequence of Broad substrate specificity ATP-binding cassette transporter ABCG2 (Homo sapiens) (Q9UNQ0 whole entry, looked up): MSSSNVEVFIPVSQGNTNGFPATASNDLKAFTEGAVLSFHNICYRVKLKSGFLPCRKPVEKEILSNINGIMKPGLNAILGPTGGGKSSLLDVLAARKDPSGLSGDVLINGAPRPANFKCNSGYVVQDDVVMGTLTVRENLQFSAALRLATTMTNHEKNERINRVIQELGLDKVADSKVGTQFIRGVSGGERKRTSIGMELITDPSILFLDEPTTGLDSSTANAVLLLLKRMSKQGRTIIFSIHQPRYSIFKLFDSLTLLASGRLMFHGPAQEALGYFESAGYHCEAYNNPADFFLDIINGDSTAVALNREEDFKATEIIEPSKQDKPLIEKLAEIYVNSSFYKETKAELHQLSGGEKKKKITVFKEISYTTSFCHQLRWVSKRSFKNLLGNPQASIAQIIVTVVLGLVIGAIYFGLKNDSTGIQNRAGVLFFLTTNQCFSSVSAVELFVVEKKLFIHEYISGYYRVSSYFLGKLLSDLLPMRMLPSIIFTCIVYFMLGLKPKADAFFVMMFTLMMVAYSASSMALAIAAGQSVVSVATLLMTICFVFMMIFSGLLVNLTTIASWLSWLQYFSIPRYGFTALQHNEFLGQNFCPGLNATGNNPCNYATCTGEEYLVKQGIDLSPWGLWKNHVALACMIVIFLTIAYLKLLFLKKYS

O=C(O)c1ccc([N+](=O)[O-])cc1
inactive: all assays above
